{
  "source": "ChEMBL document CHEMBL3988442",
  "about": "“University of Dundee, Small-Polar-MMV Screening Library” (2021)",
  "note": "The campaign covered roughly 48,000 compounds. About 13,000 (27%) showed an effect of 50% or more. The list shows a part of the results.",
  "data": [
    {"tested_on": "Wolbachia pipientis", "experiment": "Anti-Wolbachia Cell-Based Screen", "type": "functional", "parameters": "scale not given: in the data most compounds retested in dose-response had high values", "details": "5 µM", "units": {"Percent Effect": "%"}, "values": [
      {"smiles": "O=C(Cc1cccc(Cl)c1)Nc1cnccc1SCCCO", "Percent Effect": 7.035},
      {"smiles": "CCn1nc(CC(C)C)cc1C(=O)N1CC(c2ccncc2)C1", "Percent Effect": 2.203},
      {"smiles": "O=C1OCCN1CCc1nc(-c2cc3c4c(c2)CC(=O)N4CCC3)cs1", "Percent Effect": -4.599},
      {"smiles": "CCc1n[nH]c(C2CN(Cc3nnc(C4CC4)n3C)CCO2)n1", "note": "(stereo unspecified)", "Percent Effect": -1.784},
      {"smiles": "CCN1CC(CN2CCOCC2)Oc2ncccc2C1=O", "note": "(stereo unspecified)", "Percent Effect": 121.1},
      {"smiles": "Cc1cccc(CCC(=O)Nc2cccnc2N2CCC(O)CC2)c1", "Percent Effect": -21.77},
      {"smiles": "Cc1cnn(CC2CCCN2C(=O)CCc2c(C)nn(C)c2C)c1", "note": "(stereo unspecified)", "Percent Effect": 103.1},
      {"smiles": "Cn1cc(CN2CCCC(c3nccnc3-c3cccc(F)c3)C2)cn1", "note": "(stereo unspecified)", "Percent Effect": 135.8},
      {"smiles": "Cc1ccc(CN(C)C(=O)CNC(=O)N2CCc3ccccc3C2)o1", "Percent Effect": 79.51},
      {"smiles": "c1ccc2sc(CN3CCOC(Cn4cccn4)C3)nc2c1", "note": "(stereo unspecified)", "Percent Effect": 18.8},
      {"smiles": "Cn1ccnc1CN1CCN(Cc2noc(-c3ccccc3)n2)CC1", "Percent Effect": -3.916},
      {"smiles": "Cn1cnnc1C1CCCN(C(=O)c2ccccc2Cl)C1", "note": "(stereo unspecified)", "Percent Effect": 1.344},
      {"smiles": "CC(C)N1CCC2(CC1)CC(=O)N(Cc1cc(F)cc(F)c1)C2", "Percent Effect": 84.47},
      {"smiles": "CCCOC(=O)NCCC1CN(c2cnn(C)c(=O)c2)CCO1", "note": "(stereo unspecified)", "Percent Effect": 96.42},
      {"smiles": "CCCN1CCC(N(C)CCC(=O)Nc2ccccc2SC)CC1", "Percent Effect": -1.207},
      {"smiles": "COc1ccc(CNC2CCc3ncnn3C2)cc1OCC1CC1", "note": "(stereo unspecified)", "Percent Effect": 83.43},
      {"smiles": "O=C(O)C(F)(F)F.O=C1N(CC2CC2)CCC12CCN(CC1CC1)CC2", "Percent Effect": 11.64},
      {"smiles": "CC(C)c1cc(CN2CCC(N)CC2)on1", "Percent Effect": 102.3},
      {"smiles": "CN(C)c1cc(CNC(=O)c2cccnc2O)ccn1", "Percent Effect": 123.9},
      {"smiles": "O=C(c1nc2c(s1)CCCN2CC1CC1)N1CCOCC1", "Percent Effect": 13.28},
      {"smiles": "CCc1ccc2occ(CC(=O)N3CCC4(CCCN(C)C4=O)C3)c2c1", "note": "(stereo unspecified)", "Percent Effect": -37.19},
      {"smiles": "COCCn1cc(C(=O)NC2CCS(=O)(=O)C2)c2ccccc2c1=O", "note": "(stereo unspecified)", "Percent Effect": 102},
      {"smiles": "Cc1cccc(OC2CCN(C(=O)Cn3ccc4ccccc43)CC2)n1", "Percent Effect": 1.872},
      {"smiles": "COc1cn(-c2ccccc2)nc1C(=O)NCCN1CCCC(C)C1", "note": "(stereo unspecified)", "Percent Effect": 85.45},
      {"smiles": "Cc1nc(C2CCCN2CC(=O)N(Cc2ccsc2)C2CC2)no1", "note": "(stereo unspecified)", "Percent Effect": -3.982},
      {"smiles": "CCc1nc(C)ncc1C(=O)N1CC(=O)N(C)c2ccccc21", "Percent Effect": -0.2346},
      {"smiles": "CC(C)n1ccnc1C1CCCN(c2cncc(N(C)C)n2)C1", "note": "(stereo unspecified)", "Percent Effect": 9.354},
      {"smiles": "O=C(Cc1ccc(F)cc1)N1CCCCC1c1ccn2ccnc2n1", "note": "(stereo unspecified)", "Percent Effect": -3.373},
      {"smiles": "COc1ccnc(N2CCN(C(=O)c3cc(C4CC4)[nH]n3)CC2)n1", "Percent Effect": -20.97},
      {"smiles": "O=C1CCC(=O)N1CCN1CCOC(c2ccsc2)C1", "note": "(stereo unspecified)", "Percent Effect": -5.454},
      {"smiles": "Cc1ccccc1N1CC2(CCCCN2CC2CC2)CC1=O.O=C(O)C(F)(F)F", "note": "(stereo unspecified)", "Percent Effect": 0.424},
      {"smiles": "CC(C)C(O)C(C)(C)CNC(=O)NCc1ccc(-n2cncn2)cc1", "note": "(stereo unspecified)", "Percent Effect": -5.14},
      {"smiles": "CN(Cc1cccnc1)[C@@H]1CN(Cc2cnn(C)c2)[C@@H]2CCCO[C@H]12.O=C(O)C(F)(F)F.O=C(O)C(F)(F)F.O=C(O)C(F)(F)F.O=C(O)C(F)(F)F", "Percent Effect": 88.39},
      {"smiles": "CCn1cc(CN2CCCN(C(=O)c3c(C)oc(C)c3C)CC2)cn1", "Percent Effect": 105.9},
      {"smiles": "CCN1C(=O)C2(CCOCC2)c2cc(NC(=O)c3cnccn3)ccc21", "Percent Effect": -0.09306},
      {"smiles": "CS(=O)(=O)CC(=O)NCC1OCCc2cn(CC3CC3)nc21", "note": "(stereo unspecified)", "Percent Effect": -2.36},
      {"smiles": "Cc1ccc(-c2n[nH]cc2CNCC2CCS(=O)(=O)C2)o1", "note": "(stereo unspecified)", "Percent Effect": -39.75},
      {"smiles": "COCCn1/c(=N/C(=O)C(C)C)sc2cc(Cl)ccc21", "Percent Effect": 4.263},
      {"smiles": "CN1CSC[C@H]1C(=O)N1CCC(CCc2ccccc2)CC1", "Percent Effect": -22.77},
      {"smiles": "COc1cnc(CN2CC(=O)N(c3ccc(C)cc3)CC2C)cc1O", "note": "(stereo unspecified)", "Percent Effect": 8.35},
      {"smiles": "CS(=O)(=O)N1CCC(N2CCCC2c2ccccn2)CC1", "note": "(stereo unspecified)", "Percent Effect": -15.97},
      {"smiles": "O=C(Nc1ccccc1OC1CCOC1)c1[nH]nc2c1CCCC2", "note": "(stereo unspecified)", "Percent Effect": 13.6},
      {"smiles": "Cc1cnn(CC2CN(Cc3cccnc3)CCO2)c1", "note": "(stereo unspecified)", "Percent Effect": 94.04},
      {"smiles": "Cc1cc(C2CCCN(C(=O)c3cnccn3)C2)ccn1", "note": "(stereo unspecified)", "Percent Effect": -6.489},
      {"smiles": "O=C(N1CCOCC1)N1CCc2ncnc(Oc3cccnc3)c2CC1.O=C(O)C(F)(F)F", "Percent Effect": 0.6158},
      {"smiles": "CC(C)c1nc(CN(C)C(=O)CCS(=O)(=O)c2ccccc2)no1", "Percent Effect": -0.5439},
      {"smiles": "c1ccc(OCCNC2CCN(c3ncccn3)CC2)cc1", "Percent Effect": -7.109},
      {"smiles": "CC(C)c1noc(CCCC(=O)NCCOc2ccccc2)n1", "Percent Effect": -1.504},
      {"smiles": "Cc1noc(C2CCCN(CC(=O)N3CCNC(=O)C3)C2)n1", "note": "(stereo unspecified)", "Percent Effect": 8.261},
      {"smiles": "CCCn1[nH]cc/c1=N\\C(=O)CN1CCc2cnc(C(C)C)nc2C1", "Percent Effect": 129.2},
      {"smiles": "O=C(O)C(F)(F)F.O=C([C@@H]1CC[C@@H]2[C@@H](CCN2Cc2cccc(F)c2)O1)N1CCCCO1", "Percent Effect": -25.86},
      {"smiles": "c1ccc2c(c1)CC(n1ccnc1-c1cc3n(n1)CCNC3)CO2", "note": "(stereo unspecified)", "Percent Effect": 0.8243},
      {"smiles": "CCc1nc(C2CCCN2C(=O)c2cc(C3CC3)[nH]n2)no1", "note": "(stereo unspecified)", "Percent Effect": -2.923},
      {"smiles": "Cc1cccn2c(=O)cc(CSCC(=O)Nc3nnc(C(C)C)s3)nc12", "Percent Effect": 100.1},
      {"smiles": "Cc1nn(C)c(N(C)C)c1CNCc1ccccc1CN(C)C", "Percent Effect": 13.98},
      {"smiles": "CC(C)CN1CC2(CCN(C(=O)C(O)c3ccccc3Cl)CC2)CC1=O", "note": "(stereo unspecified)", "Percent Effect": -2.667},
      {"smiles": "CC(C)(C)C(O)CN1CCN(Cc2cccc(C#N)c2)CC1", "note": "(stereo unspecified)", "Percent Effect": -1.667},
      {"smiles": "CS(=O)(=O)N1CCC(C(=O)N2CCN(Cc3cccc(Cl)c3)CC2)CC1", "Percent Effect": -5.012},
      {"smiles": "CC(C)(NS(C)(=O)=O)c1nc(-c2cccc(Cl)c2)no1", "Percent Effect": 115.9},
      {"smiles": "Cc1ccc(N2CCC3(CN(Cc4cccs4)CCC3(F)F)C2)nn1.O=C(O)C(F)(F)F", "note": "(stereo unspecified)", "Percent Effect": 80.15},
      {"smiles": "CN(C)C(=O)c1cccnc1-c1ccc2c(c1)OCCO2", "Percent Effect": -4.201},
      {"smiles": "CCn1cc(SCC(=O)N2CCCC(O)(CO)C2)c2ccccc21", "note": "(stereo unspecified)", "Percent Effect": -16.21},
      {"smiles": "CN(Cc1nnc2n1CCC2)C(=O)c1ccc(=O)n(C)n1", "Percent Effect": -6.286},
      {"smiles": "Cc1ncsc1C(=O)N[C@@H](Cc1ccccc1)C(N)=O", "Percent Effect": 5.528},
      {"smiles": "CC(c1ccco1)N(C(=O)CNc1ccc(C#N)cc1)C1CC1", "note": "(stereo unspecified)", "Percent Effect": -9.874},
      {"smiles": "CC(C)C(NC(=O)c1nc(N2CCOCC2)ncc1Cl)c1cccs1", "note": "(stereo unspecified)", "Percent Effect": 8.573}
    ]}
  ]
}
